Sfp PPTase inh: Sfp phosphopantetheinyl transferase inhibition; Biochemical Sfp PPTase activity, qHTS; Potency, µM, for the others: largest response in the series, negative = inhibition, most hits filed as inhibitors; AID 1490; hit rate 3.5% among 310,000; Q9F4F7;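 note: the enzyme is Sfp with the accession as filed and its product quenches rhodamine fluorescence; 0% = enzyme reaction without inhibitor and -100% = no enzyme wells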
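Fluorescence-quenching assay: 15 nM Sfp-PPTase preincubated 15 min at room temperature with compound, then 5 uM rhodamine-CoA and 12.5 uM BHQ-2-labelled YbbR peptide added. Fluorescence (ex 525/em 598 nm) read at start and after 30 min; difference gives rate.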
L3MBTL1 inh: L3MBTL1 (human) inhibition; hit rate 0.66% among 230,000; AlphaScreen L3MBTL1–H3K9me1 peptide binding; Potency, µM (titrated, usually from 57.1 µM), for inactives: at the highest dose activity, negative = inhibition, hits mostly inhibitors; Q9Y468; AID 485360; note: % is set by controls: 0 for no effect and ±100 for the full control effect; nearly all actives have a fitted effect of over 60% in size
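AlphaScreen proximity signal between nickel-chelate acceptor and streptavidin donor beads (final 10 ug/mL) reports binding of 50 nM L3MBTL1 to 75 nM biotin-H3 K9me1 peptide; complex incubated with compounds 30 min at room temperature; cefsulodin titration as control.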
G9a block: inhibitors of human histone lysine methyltransferase G9a | hit rate 8.8% among 350,000 | Potency, µM (series often up to 102 µM), for the others: at the top dose activity, negative = inhibition, hits mostly inhibitors | Q96KQ7 | G9a H3K9 monomethylation, AlphaScreen, 2 h; note: % is set by controls: 0 for no effect and ±100 for the full control effect; nearly all actives have a fitted effect of over 75% in size
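Step 1: enzyme (final 20 nM) with compound, 15 min RT. Step 2: substrate peptide 500 nM and SAM 20 uM, 2 h RT. Step 3: anti-H3K9me1 antibody and AlphaScreen beads, 10 min, then plate read.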
HP1b binding inh: HP1-beta chromodomain-methylated histone interaction inhibition; P83916; AlphaScreen HP1-beta / biotin-H3K9me3 peptide binding; Potency, µM (doses to about 114 µM), inactives show top-dose activity change, negative = inhibition, most hits filed as inhibitors; hit rate 0.56% among 390,000; AID 540317; note: nearly all actives have a fitted effect of over 70% in size
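AlphaScreen: HP1-beta (50 nM) preformed 30 min with biotin-H3(1-18)K9me3 peptide (50 nM) in PBS pH 7.4, 0.01% Tween-20. Compound added for 30 min at RT, then streptavidin donor/nickel chelate acceptor beads (10 ug/mL) for 30 min.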
BAZ2B inh: blocks human BAZ2B; Q9UIF8; AlphaScreen BAZ2B-H3K14Ac peptide displacement; Potency, µM (doses to about 114 µM), for inactives: at the top dose activity change, negative = inhibition, actives largely listed as inhibitors; hit rate 4.4% among 360,000; note: % is set by controls: 0 for no effect and ±100 for the full control effect; nearly all actives have a fitted effect of over 60% in size
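Multi-concentration screen (max 110 uM) measuring displacement of acetylated histone H3 peptide from BAZ2B by AlphaScreen, using 50 nM protein, 50 nM peptide and 10 ug/mL streptavidin donor plus Ni-chelate acceptor beads.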
JMJD2A Tudor inh: JMJD2A Tudor domain (human) inhibition; AID 504339; AlphaScreen JMJD2A-Tudor / H3K4me3 peptide binding; Potency, µM (highest dose often 114 µM), for the others: at the highest dose activity change, negative = inhibition, actives largely listed as inhibitors; hit rate 4.4% among 390,000; O75164; note: % is set by controls: 0 for no effect and ±100 for the full control effect; nearly all actives have a fitted effect of over 50% in size
Target sequence (O75164 whole entry, looked up, the tested form may be a part): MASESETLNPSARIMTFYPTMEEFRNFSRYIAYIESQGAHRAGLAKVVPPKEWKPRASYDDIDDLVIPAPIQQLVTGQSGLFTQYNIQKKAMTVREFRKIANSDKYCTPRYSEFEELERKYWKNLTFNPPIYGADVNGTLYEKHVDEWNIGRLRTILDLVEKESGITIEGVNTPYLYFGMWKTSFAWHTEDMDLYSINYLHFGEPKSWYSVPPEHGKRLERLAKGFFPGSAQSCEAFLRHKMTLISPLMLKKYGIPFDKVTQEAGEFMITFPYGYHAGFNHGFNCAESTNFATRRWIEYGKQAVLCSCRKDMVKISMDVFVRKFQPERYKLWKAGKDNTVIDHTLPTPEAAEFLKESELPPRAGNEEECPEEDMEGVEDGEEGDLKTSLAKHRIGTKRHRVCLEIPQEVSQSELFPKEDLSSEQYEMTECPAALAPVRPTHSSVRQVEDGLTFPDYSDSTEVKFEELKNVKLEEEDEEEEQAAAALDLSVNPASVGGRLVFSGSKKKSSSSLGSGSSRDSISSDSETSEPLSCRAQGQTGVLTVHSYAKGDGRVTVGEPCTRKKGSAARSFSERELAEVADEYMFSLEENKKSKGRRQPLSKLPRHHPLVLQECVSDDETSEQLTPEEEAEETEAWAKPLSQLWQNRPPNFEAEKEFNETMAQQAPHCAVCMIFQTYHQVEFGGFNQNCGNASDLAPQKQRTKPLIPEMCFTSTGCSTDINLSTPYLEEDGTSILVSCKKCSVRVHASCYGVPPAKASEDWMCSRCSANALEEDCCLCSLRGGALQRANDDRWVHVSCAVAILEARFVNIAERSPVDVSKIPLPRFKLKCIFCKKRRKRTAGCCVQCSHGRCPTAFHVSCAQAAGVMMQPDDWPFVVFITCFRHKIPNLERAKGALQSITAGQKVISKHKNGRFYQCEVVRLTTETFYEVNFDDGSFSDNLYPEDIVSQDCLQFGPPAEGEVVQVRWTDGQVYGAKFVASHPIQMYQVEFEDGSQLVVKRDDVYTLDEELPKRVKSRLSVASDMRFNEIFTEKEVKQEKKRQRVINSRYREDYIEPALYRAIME
An asterisk follows results filed as active; ? = inconclusive; . = no result shown; ! = a repeat was not active; [ ] = dose if it differs, or a comment. Hits are enriched below; roughly 12% of the tested compounds scored in any of these assays. Calls come from the whole dose curve; as a rule, active = well fitted curve in the direction sought with a large enough effect; inconclusive = small, poorly fitted or top-dose-only effect, or another doubt; inactive = no such curve, though single readings can be large; an effect the other way counts as inactive or inconclusive. Potency is the fitted concentration of half-maximal effect.

SMILES | Sfp PPTase inh | L3MBTL1 inh | G9a block | HP1b binding inh | BAZ2B inh | JMJD2A Tudor inh
CCOc1ccc(C(=O)NCC(=O)N2CC=C(c3ccccc3)CC2)cc1OCC | . | 1% | -11%[2.33 µM] | 5% | 4% | -23%
CC(C)NC(=O)CSc1c2c(nc3ccccc13)CCCC2 | 0% | . | -30% | 41% | -5% | -7%
COC(=O)/C(=N/Nc1ccccc1C)N1CCCc2ccccc21 | -17% | 0% | 35µM* | 12% | -12% | -16%
Cc1cc(C)c(-c2cc([C@H](C)O/N=C3/[C@H]4OC4[C@@H](O)[C@H]4[C@H]3CCn3c(=O)n(-c5ccccc5)c(=O)n34)on2)c(C)c1 (stereo not given in full) | -4% | . | . | . | . | .
CC1(C)CC(=O)C2=C(C1)NC1=C(C(=O)c3ccccc31)C2c1ccc(Cl)cc1 (stereo not given) | -18% | ? | ? | ? | 11µM* | 16µM*
Cc1ccc(NC(=O)Cn2nc(-c3ccco3)ccc2=O)cc1Cl | ? | . | 11µM* | 22% | -28% | -12%
CC(C)c1ccc(Nc2nc(Cl)nc(Cl)n2)cc1 | -5% | 6% | 40µM* | 3% | ? | 89µM*
COC(=O)c1ccccc1-c1ccc(/C=C2\C(=O)N(c3ccccc3)N=C2c2ccccc2)o1 | -1% | -4% | 7.1µM* | 1.4µM* | 3.2µM* | ?
CCOc1ccccc1C(=O)N/N=C/c1cccc2cccnc12 | 89µM* | -5% | 43%[0.501 µM] | 18% | 45µM* | ?
O=C(NCC1(c2ccccc2)CCCC1)c1ccco1 | 6% | 0% | 8% | 28% | -2% | -1%
O=[N+]([O-])c1ccc(C2NS(=O)(=O)N=C3CCCCCN32)cc1 (stereo not given) | 50µM* | 6% | 25µM* | 57% | 3% | 1%
C#CCOCCOCCOCCNc1nc(N2CCN(C(=O)Cn3cc(CCCN=C(N)N)nn3)CC2)nc(N2CCN(C(=O)[C@H]([C@@H](C)CC)n3cc(CCCCN)nn3)CC2)n1 | . | 4% | ? | 34% | 7% | -5%
O=C(c1cccc(Cl)c1)N1CCN(Cc2c[nH]c3ccccc23)CC1 | 15% | 6% | 7% | 0% | 4% | 3.5µM*
CN1C(C(=O)Nc2ccc(F)cc2F)=CC(c2ccc3c(c2)OCO3)=NS1(=O)=O | . | . | -35%[59 µM] | 39% | 2% | -17%
CC1(C)CN(O)CCN1O | -13% | 8% | 20µM* | 20% | -28% | -17%
Cn1c(CN2CCCCC2)c(C#N)c2ccccc21 | 10% | 2% | 28µM* | 31% | 6% | 7%
Cc1csc(N2C(=O)C3C4CCC(O4)C3C2=O)n1 (stereo not given) | . | . | . | 31% | . | -2%
COc1cc(C2CC(=O)Oc3c(C(CCN4CCN(c5ccccc5)CC4)c4ccc(N(C)C)cc4)c(OC)cc(OC)c32)cc(OC)c1OC (stereo not given) | 19% | . | ? | ? | 7.9µM* | 8.9µM*
S=c1[nH]nc(C23CC4CC(CC(C4)C2)C3)n1Cc1ccco1 | -13% | -9% | -9%[0.0925 µM] | 4% | ? | 50µM*
COc1cccc2cc(C(=O)C3=C(O)C(=O)N(CCN4CCOCC4)C3c3ccc(C(C)(C)C)cc3)oc12 (stereo not given) | 2% | . | 32µM* | -10% | -29% | 56µM*
O=[N+]([O-])c1ccccc1S(=O)(=O)N1CCN(Cc2ccccc2)CC1 | -3% | 0% | 79µM* | 4% | ? | ?
CC(C)c1ccc(/C=N/n2c(-c3ccccc3)n[nH]c2=S)cc1 | -8% | -4%[2.29 µM] | -10%[0.501 µM] | 20% | -1% | ?
O=[N+]([O-])c1cc(Cl)cc(/C=N/NC(=S)Nc2ccc(S(=O)(=O)N3CCOCC3)cc2)c1O | ? | 3.5µM* | 16µM* | 22µM* | 2.8µM* | -35%[11.4 µM]
Cc1cc2c(s1)c1cnn(Cc3ccc(-c4ccccc4)cc3)c(=O)c1n2C | . | . | . | . | . | -15%
COCc1c(Br)c(C)nc(OCC(=O)N/N=C/c2ccco2)c1C#N | -11% | . | ? | 27% | 89µM* | -27%
SMILES | Sfp PPTase inh | L3MBTL1 inh | G9a block | HP1b binding inh | BAZ2B inh | JMJD2A Tudor inh
C/C(Cn1nnc([N+](=O)[O-])n1)=N\NC(=O)c1ccccc1O | -7% | -1% | -5% | 9% | 2% | 45µM*
O=C1c2cccnc2-c2ncccc21 | -3% | 11% | . | 21% | 2% | -5%
CCOC(=O)C1CCN(Cc2ccc(OC)cc2OC)CC1 | 13% | -6% | ? | ? | ? | 1.8µM*
O=C(O)CCCCCNC(=O)Nc1ccc2c(c1)OCCO2 | 15% | . | 30%[59 µM] | 23% | 7% | -10%
CCOc1ccc(CCNC(=O)c2oc3c(c2C)-c2[nH]ncc2CC3)cc1OCC | 4% | ? | 45µM* | 8% | -6% | -26%
O=C(O)c1ccc(Nc2nc(-c3ccccc3)cs2)cc1 | -29% | . | ? | 12% | -32% | -21%
CCS(=O)(=O)N1CCN(S(=O)(=O)c2ccccc2[N+](=O)[O-])CC1 | 7% | -15% | -7% | 51% | ? | 3%
Cc1cc(=O)[nH]c(SCC(=O)Nc2ccccc2C#N)c1C#N | 32µM* | . | ? | 12% | -24% | -24%
Cn1nc(C(=O)NNC(=O)C(CCC(N)=O)NS(=O)(=O)c2ccc(Cl)cc2)c2ccccc2c1=O (stereo not given) | . | 3% | ? | 33% | -7% | -17%
Cc1ccc(Cl)c(OCCN2CCc3ccccc3C2)c1 | -4% | 11% | . | 43% | 5% | 1%
COc1ccc(C(=O)/C=C(\C)Nc2ccc(NC(C)=O)cc2)cc1 | -6% | 1% | 35µM* | -13% | 79µM* | ?
O=C(c1ccc(-c2ccccc2Cl)o1)N1CCN(S(=O)(=O)c2cccs2)CC1 | . | -14% | 6%[0.501 µM] | -3% | -9% | -16%
COc1cc(/C=N/NC(=O)CC(=O)NC2CCCCC2)ccc1O | 8% | . | 19% | 3% | -4% | -4%
C=CCNC(=O)CSc1nc2cc(C(=O)OCC)ccc2n1CC | -7% | . | 8% | 18% | -4% | -6%
Cc1ccc(-c2ccc(/C=C(\C#N)C(N)=S)n2C)cc1 | -4% | -9% | 10µM* | -30% | ? | ?
O=C(O)c1nc2cc(Cl)c(Cl)cc2[nH]c1=O | 17% | . | . | . | . | .
O=C(Nc1ccc2c(c1)OCO2)c1c[nH]c(=O)n(-c2ccc(F)cc2)c1=O | -3% | . | 56µM* | -32% | 35µM* | ?
COc1cc(OC)c(C(=O)OCC(=O)Nc2ccc(S(=O)(=O)N3CCOCC3)cc2)cc1OC | . | -5% | . | 17% | . | -18%

Screening data (PubChem BioAssay)
